According to PubChem BioAssay AID602393 (Broad Institute, 2012):
In all, about 350,000 compounds went through this assay and about 7,000 (2%) were called active. No stated cut-off is given here; in the data, active means activation above about 40%; inconclusive means no clear call, values can overlap the other calls; inactive means below that. For the sample, actives were picked, then their nearest neighbours and some compounds at random.

Assay: Bmi1 luciferase reporter increase in mESCs, primary screen, esBAF inhibitor project, mouse ES cells, Bmi1 luciferase knock-in, single point (AID 602393);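 further: 0% = median of the plate's neutral control wells and 100% = double that signal; a rise in the Bmi1 reporter signal indicates esBAF inhibition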
Conditions: 24 h, at 12.5 µM, active compounds read high, 100% = twice the neutral-well signal
For CC(C)NC(=O)Nc1ccc2c(c1)C(=O)N([C@@H](C)CO)C[C@H](C)[C@@H](CN(C)S(C)(=O)=O)O2, the reporter increase was -2.99% (inactive). In the case of O=C(C[C@@H]1C[C@@H]2c3cc(NC(=O)C4CCC4)ccc3O[C@@H]2[C@@H](CO)O1)NCCN1CCCCC1, the reporter increase is reported as 1.69% (inactive). In the case of C=C(C)CSc1nc(N)c2c3c(sc2n1)CCC3, the reporter increase is reported as 75.4% (active). With O=S(=O)(Nc1ccc2nc(N3CCOCC3)sc2c1)c1ccccc1 the reporter increase was 73% (active). For COC(=O)CCC(=O)N1CCCC(CO)(Cc2ccccc2)C1 (stereo unspecified), the reporter increase was 88.3% (active). With C(=N/N1CCN(c2ccccc2)CC1)/c1cccs1 the reporter increase was 45.3% (active). For O=C(C[C@H]1C[C@@H]2c3cc(NC(=O)CC4CC4)ccc3O[C@@H]2[C@H](CO)O1)NCc1ccccn1, the reporter increase was 0.771% (inactive). In the case of C[C@H](CO)N1C[C@H](C)[C@@H](CN(C)Cc2ccccn2)Oc2ncc(C3=CCCC3)cc2C1=O, the reporter increase is reported as -4.21% (inactive). With COc1ccc2nc(N3CCN(C(=O)c4ccc([N+](=O)[O-])o4)CC3)sc2c1 the reporter increase was -6.63% (inactive). In the case of O=C(NCc1ccccc1Cl)C1CCCO1 (stereo unspecified), the reporter increase is reported as -4.1% (inactive). With O=C(OCC(O)C(O)COC(=O)c1ccccc1)c1ccccc1 (stereo unspecified) the reporter increase was -4.1% (inactive). For O=C(Nc1ccc(Cl)cc1)c1csc([C@H]2C[C@H](O)[C@@H](CO)O2)n1, the reporter increase was 67.4% (active). With COc1cccc(NC(=O)Nc2ccc3c(c2)C(=O)N(C)C[C@H](OC)[C@@H](C)CN[C@@H](C)CO3)c1 the reporter increase was 2.37% (inactive). In the case of COc1cc(-c2noc(C3CCCN(S(=O)(=O)c4cccc(Cl)c4)C3)n2)cc(OC)c1OC (stereo unspecified), the reporter increase is reported as 0.345% (inactive). For O=C(C[C@@H]1C[C@H]2c3cc(NC(=O)NC4CCCC4)ccc3O[C@H]2[C@H](CO)O1)NCc1cc(F)ccc1F, the reporter increase was 5.15% (inactive). For Cc1noc(C)c1NC(=O)Nc1ccc2c(c1)C(=O)N([C@H](C)CO)C[C@H](C)[C@H](CN(C)Cc1ccc(C(=O)O)cc1)OCCCC[C@H](C)O2, the reporter increase was -3.6% (inactive). With O=C(NC1CCCCC1)c1cc(C2CC2)on1 the reporter increase was -10.1% (inactive). With O=C(Nc1ccc2c(c1)OCO2)N[C@@H]1CC[C@H](CC(=O)N2CCN(c3ccccc3)CC2)O[C@@H]1CO the reporter increase was -0.613% (inactive). In the case of CC(C)NC(=O)Nc1ccc2c(c1)C(=O)N([C@@H](C)CO)C[C@@H](C)[C@@H](CN(C)S(=O)(=O)c1ccc(F)cc1)OCCCC[C@H](C)O2, the reporter increase is reported as -2.87% (inactive). For N#Cc1ccc(-c2ccc3c(c2)[C@H]2[C@H](CCN2Cc2ccc4c(c2)OCO4)[C@@H](CO)N3)cc1, the reporter increase was -8.59% (inactive). For CNC[C@H]1Oc2cc(-c3ccc(C(=O)N(C)C)cc3)ccc2S(=O)(=O)N([C@@H](C)CO)C[C@@H]1C, the reporter increase was 0.467% (inactive). For Cc1ccc(NC(=O)CN2CCc3ccccc3C2)cc1C, the reporter increase was 8.63% (inactive). For CCOC(=O)CC1(NC(=O)c2cc(COc3cncc(Cl)c3)on2)CCCCC1, the reporter increase was 2.06% (inactive). In the case of CCC(=O)N1c2ccc(S(=O)(=O)CCC(=O)N3CCN(c4ccccc4)CC3)cc2CC1C (stereo unspecified), the reporter increase is reported as 29.9% (inactive). With Cc1cc(C)c(C)c(S(=O)(=O)N2CCN(C(=O)c3ccc4c(=O)n5c(nc4c3)CCC5)CC2)c1C the reporter increase was -1.07% (inactive). In the case of CC(C)NC(=O)N(C)C[C@H]1Oc2ncc(C#CC3(O)CCCC3)cc2C(=O)N([C@H](C)CO)C[C@@H]1C, the reporter increase is reported as 0.475% (inactive). With CO[C@H]1CN(C)C(=O)c2ccc(NC(=O)Nc3ccc4c(c3)OCO4)cc2OC[C@H](C)NC[C@H]1C the reporter increase was 37% (inactive). With CC(C)(C)c1ccc(C(=O)NNC(=O)Cc2ccccc2)cc1 the reporter increase was 49% (active). With COCCNC(=O)C[C@@H]1C[C@@H]2c3cc(NC(=O)Nc4ccc(C(F)(F)F)cc4)ccc3O[C@@H]2[C@@H](CO)O1 the reporter increase was -4.42% (inactive). For C[C@@H]1CCCCO[C@@H](CN(C)Cc2ccncc2)[C@@H](C)CN([C@@H](C)CO)C(=O)c2cc(N(C)C)ccc2O1, the reporter increase was 1.32% (inactive). With COCC(=O)N(C)C[C@@H]1Oc2cc(C3=CCCC3)ccc2S(=O)(=O)N([C@@H](C)CO)C[C@H]1C the reporter increase was 0.332% (inactive). With CO[C@@H]1CN(C)C(=O)c2cc(NC(=O)C3CC3)ccc2OC[C@@H](C)N(C(=O)c2ccccc2F)C[C@@H]1C the reporter increase was -20.7% (inactive). With COc1ccccc1-c1ccc2c(c1)O[C@H](CN(C)C(=O)c1cccnc1)[C@@H](C)CN([C@H](C)CO)S2(=O)=O the reporter increase was 0.986% (inactive). For CCOC(=O)CSc1nnc(CNc2ccc(F)cc2)o1, the reporter increase was 4.3% (inactive). For CS(=O)(=O)Nc1cccc(C2=NN(S(=O)(=O)c3ccccc3)C(c3cccs3)C2)c1 (stereo unspecified), the reporter increase was -7.36% (inactive). For CCC(CC)c1nnc(NC(=O)C2CCN(C(=O)c3ccco3)CC2)s1, the reporter increase was 3.96% (inactive). For O=C(Nc1ccc(Sc2ccc(Br)cc2)cc1)c1ccco1, the reporter increase was 30.7% (inactive). For O=C(c1cccc(N2CCCC2=O)c1)N1CCOCC1, the reporter increase was -0.631% (inactive). With CC(C)Cc1nnc(NC(=O)CCNC(=O)c2ccccc2Cl)s1 the reporter increase was -1.82% (inactive). For Nc1scc(-c2ccncc2)c1Cl, the reporter increase was 47.9% (active). In the case of CN1C(=O)c2cc(NC(=O)c3ccccc3)ccc2OC[C@@H]2O[C@@H](CC(=O)NC3CCCC3)CC[C@H]21, the reporter increase is reported as -4.47% (inactive). For O=C(C[C@@H]1C[C@@H]2c3cc(NC(=O)C4CCOCC4)ccc3O[C@@H]2[C@H](CO)O1)NCc1ccncc1, the reporter increase was -0.887% (inactive). In the case of O=c1oc2cc(O)ccc2cc1-c1ccc(F)cc1, the reporter increase is reported as 47.3% (active). In the case of Cc1c(C(=O)NCCN2CCOCC2)sc2nc(-c3ccc(F)cc3)cn12, the reporter increase is reported as 2.29% (inactive). With CCOc1ccc(N(CC(=O)NCCc2ccc(F)cc2)S(=O)(=O)c2ccccc2)cc1 the reporter increase was 1.13% (inactive). In the case of Cc1ccc(-c2noc(CC(c3ccccc3)c3ccccc3)n2)cc1, the reporter increase is reported as 0.61% (inactive). With NS(=O)(=O)c1ccc(NS(=O)(=O)/C=C/c2ccccc2)cc1 the reporter increase was -2.76% (inactive). With O=C(NN=Cc1ccc2c(c1)CCC2)c1ccccc1O the reporter increase was 59.3% (active). In the case of C[n+]1cc(-c2ccccc2)oc1-c1ccccc1, the reporter increase is reported as 51.8% (active). For O=C(C[C@H]1C=C[C@@H](NC(=O)CC2CC2)[C@H](CO)O1)NCc1ccc(-c2ccccc2)cc1, the reporter increase was 1.19% (inactive). For C[C@@H]1CN([C@H](C)CO)C(=O)c2cc(C#CC3(O)CCCC3)cnc2O[C@H]1CN(C)C(=O)C1CCC1, the reporter increase was 2.77% (inactive).
